Reference: PubChem BioAssay
For some assays here: Potency and affinity values are given separately. The source made the active and inactive calls. Unless noted, no rule for the calls is given here.

Columns and labels:
[1] = antimalarial activity against Dd2 strain (AID 2302;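 active = growth inhibition above 50% at the single 2 µM test dose, taken to imply half-maximal potency below 2 µM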;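 also: 0% = DMSO untreated growth and 100% = chloroquine plus artemisinin killed control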); conditions: P. falciparum Dd2 in RBCs, LDH growth readout, 72 h; at 2 µM; active compounds read high
[2] = HepG2 cytotoxicity, primary screen, cytotoxicity control for P. falciparum antimalarial project, cell-based, ATP luminescence (AID 2303;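 active = inhibition above 50%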;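 also: 0% = DMSO wells and 100% = digitonin-killed cells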); conditions: HepG2 viability, 24-48 h, at 10 µM, active compounds read high
[3] = target: L-lactate dehydrogenase (Plasmodium falciparum (isolate CDC / Honduras)) (UniProt Q27743); experiment: PfLDH activity inhibition – cell lysate, 3D7 strain, counter-screen for P. falciparum growth inhibition project (AID 2304);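 also: 0% = vehicle and 100% = reference inhibitor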; conditions: P. falciparum 3D7 crude extract, LDH APAD/NBT absorbance; at 2 µM; active compounds read high
[4] = inhibition of 3D7 malaria parasite growth – strain 3D7 (AID 2306);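 also: 0% = DMSO wells and 100% = chloroquine plus artemisinin control wells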; conditions: P. falciparum 3D7 erythrocytic growth, LDH absorbance, 72 h; at 2 µM; active compounds read high
[5] = target: Calcium-dependent protein kinase 1 (Plasmodium falciparum (isolate 3D7)) (UniProt P62344); experiment: PfCDPK1 kinase inhibitors, biochemical, TCAMS library (AID 1159585; cut-off not given, nearly all actives have IC50 up to about 0.98 µM;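 also: inhibitors leave more ATP so luminescence rises with inhibition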); conditions: recombinant PfCDPK1, Kinase-Glo ATP depletion luminescence
[6] = target: Plasmodium falciparum protein kinase 6 (PK6, PF3D7_1337100) (UniProt Q8IDW1); experiment: PfPK6 kinase inhibitors, biochemical, TCAMS library (AID 1159586); conditions: recombinant PfPK6, Kinase-Glo ATP depletion luminescence
[7] = target: Protein kinase 7 (PK7), Plasmodium falciparum 3D7 (PF3D7_0213400) (UniProt Q7YTF7); experiment: inhibition of Plasmodium PK7 catalytic activity – biochemical, TCAMS antimalarial set, Kinase-Glo luminescence (AID 1159587); conditions: recombinant PfPK7, Kinase-Glo ATP depletion luminescence
[8] = target: Calcium-dependent protein kinase 4 (Plasmodium falciparum (isolate 3D7)) (UniProt Q8IBS5); experiment: PfCDPK4 kinase inhibitors, biochemical, TCAMS library (AID 1159588; cut-off not given, nearly all actives have IC50 up to about 0.91 µM); conditions: recombinant PfCDPK4, Kinase-Glo ATP depletion luminescence
Calcium-dependent protein kinase 4 (Plasmodium falciparum (isolate 3D7)), sequence (Q8IBS5 whole entry, looked up): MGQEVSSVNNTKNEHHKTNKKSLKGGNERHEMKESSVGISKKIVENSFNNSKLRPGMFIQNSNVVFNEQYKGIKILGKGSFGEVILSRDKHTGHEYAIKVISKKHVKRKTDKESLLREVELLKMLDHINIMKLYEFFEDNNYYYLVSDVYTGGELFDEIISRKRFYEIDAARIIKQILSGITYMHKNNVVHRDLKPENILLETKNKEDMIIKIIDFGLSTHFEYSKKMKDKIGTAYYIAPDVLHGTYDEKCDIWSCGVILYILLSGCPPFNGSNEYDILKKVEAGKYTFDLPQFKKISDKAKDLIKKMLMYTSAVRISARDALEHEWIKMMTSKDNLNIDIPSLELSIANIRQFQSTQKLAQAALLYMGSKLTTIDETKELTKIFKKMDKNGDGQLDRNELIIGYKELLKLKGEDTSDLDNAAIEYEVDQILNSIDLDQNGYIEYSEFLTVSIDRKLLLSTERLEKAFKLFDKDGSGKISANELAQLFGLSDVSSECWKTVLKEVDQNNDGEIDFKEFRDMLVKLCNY

Protein kinase 7 (PK7), Plasmodium falciparum 3D7 (PF3D7_0213400), sequence (Q7YTF7 1-343): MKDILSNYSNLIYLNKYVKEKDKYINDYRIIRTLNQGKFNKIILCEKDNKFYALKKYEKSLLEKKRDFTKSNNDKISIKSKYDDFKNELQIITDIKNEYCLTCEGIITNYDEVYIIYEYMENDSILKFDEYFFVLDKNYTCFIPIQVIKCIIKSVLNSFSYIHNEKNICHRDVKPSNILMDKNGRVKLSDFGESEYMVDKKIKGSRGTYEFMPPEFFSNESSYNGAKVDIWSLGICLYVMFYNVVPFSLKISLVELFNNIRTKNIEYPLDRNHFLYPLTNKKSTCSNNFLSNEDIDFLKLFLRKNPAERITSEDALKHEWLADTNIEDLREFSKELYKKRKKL
Calcium-dependent protein kinase 1 (Plasmodium falciparum (isolate 3D7)), sequence (P62344 whole entry, looked up): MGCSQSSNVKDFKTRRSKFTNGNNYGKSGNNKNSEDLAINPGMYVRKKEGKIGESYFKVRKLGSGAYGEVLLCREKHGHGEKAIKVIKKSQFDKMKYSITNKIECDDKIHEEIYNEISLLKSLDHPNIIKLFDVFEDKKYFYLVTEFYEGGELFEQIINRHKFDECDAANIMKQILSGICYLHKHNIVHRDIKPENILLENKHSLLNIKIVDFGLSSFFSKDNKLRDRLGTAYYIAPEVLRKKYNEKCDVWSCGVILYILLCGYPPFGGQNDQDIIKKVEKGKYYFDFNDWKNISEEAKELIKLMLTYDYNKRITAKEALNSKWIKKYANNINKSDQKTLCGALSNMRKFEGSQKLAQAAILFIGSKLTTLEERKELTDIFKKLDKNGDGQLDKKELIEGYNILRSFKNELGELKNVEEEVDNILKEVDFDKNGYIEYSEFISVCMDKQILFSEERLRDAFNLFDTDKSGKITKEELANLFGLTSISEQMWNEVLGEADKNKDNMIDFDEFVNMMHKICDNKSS
L-lactate dehydrogenase (Plasmodium falciparum (isolate CDC / Honduras)), sequence (Q27743 whole entry, looked up): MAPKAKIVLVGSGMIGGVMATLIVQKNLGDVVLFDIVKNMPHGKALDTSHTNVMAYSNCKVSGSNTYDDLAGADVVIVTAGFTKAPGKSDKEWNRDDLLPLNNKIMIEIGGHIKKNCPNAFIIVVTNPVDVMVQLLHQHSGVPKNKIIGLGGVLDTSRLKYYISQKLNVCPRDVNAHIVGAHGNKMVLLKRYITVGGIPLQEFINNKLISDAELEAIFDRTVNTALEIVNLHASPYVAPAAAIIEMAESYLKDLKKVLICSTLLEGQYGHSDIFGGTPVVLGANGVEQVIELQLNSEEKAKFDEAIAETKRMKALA
Plasmodium falciparum protein kinase 6 (PK6, PF3D7_1337100), sequence (Q8IDW1 1-305): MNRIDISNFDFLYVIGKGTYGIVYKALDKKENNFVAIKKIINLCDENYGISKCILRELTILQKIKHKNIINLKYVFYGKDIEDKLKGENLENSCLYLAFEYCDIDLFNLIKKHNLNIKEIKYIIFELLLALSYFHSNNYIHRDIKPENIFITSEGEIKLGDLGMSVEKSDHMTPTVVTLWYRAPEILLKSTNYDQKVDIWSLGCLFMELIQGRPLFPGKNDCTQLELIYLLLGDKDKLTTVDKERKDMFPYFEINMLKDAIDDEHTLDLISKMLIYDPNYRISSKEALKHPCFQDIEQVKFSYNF

COCCN(C)CCCOc1cc2c(cc1OC)ncn2-c1cc(OCc2ccccc2C(F)(F)F)c(C(N)=O)s1
inactive: growth inhibition [1] 49% | inhibition [2] 24% | inhibition [3] 2% | outcome [5] | outcome [6] | outcome [7] | outcome [8]
active: growth inhibition [4] 98%

OCC1CCN(Cc2ccc(-c3ccc(-c4nc5ccc(F)cc5[nH]4)s3)cc2)CC1
inactive: inhibition [2] 14% | inhibition [3] -3% | outcome [5] | outcome [6] | outcome [7] | outcome [8]
active: growth inhibition [1] 98% | growth inhibition [4] 101%

COc1ccc(OCCCON2C(N)=NC(N)=NC2(C)C)cc1
active: growth inhibition [1] 94% | inhibition [2] 55% | growth inhibition [4] 97%
inactive: inhibition [3] -3% | outcome [5] | outcome [6] | outcome [7] | outcome [8]

CC(Cc1ccc(NS(=O)(=O)c2ccc(CC(C)NCCc3cccc(Cl)c3)cc2)cc1)NCCc1cccc(Cl)c1 (stereo not given)
active: growth inhibition [4] 100%
inactive: growth inhibition [1] 38% | inhibition [2] 12% | inhibition [3] 4% | outcome [5] | outcome [6] | outcome [7] | outcome [8]

O=C(/C=C/c1ccc(Cl)c(Cl)c1)NCCCCCN1CCC(c2cn[nH]c2-c2ccccc2)CC1
active: growth inhibition [4] 85%
inactive: growth inhibition [1] -2% | inhibition [2] 28% | inhibition [3] -2% | outcome [5] | outcome [6] | outcome [7] | outcome [8]

C=CCc1cccc(CN2CCC(c3cc(=O)[nH]c(-c4ccccn4)n3)CC2)c1O
active: growth inhibition [1] 75% | growth inhibition [4] 91%
inactive: inhibition [2] 46% | inhibition [3] -2% | outcome [5] | outcome [6] | outcome [7] | outcome [8]

CCCCN(CCCC)CCNC(=O)c1ccc(-c2nc3ccc(Cl)cc3[nH]2)c(OCC)c1
inactive: inhibition [2] 0% | inhibition [3] 9% | outcome [5] | outcome [6] | outcome [7] | outcome [8]
active: growth inhibition [1] 80% | growth inhibition [4] 101%

O=C1CCCN1CCCNCc1cccc(-c2ccc(-c3nc4ccc(C(F)(F)F)cc4[nH]3)s2)c1
inactive: inhibition [2] 19% | inhibition [3] -4% | outcome [5] | outcome [6] | outcome [7] | outcome [8]
active: growth inhibition [1] 99% | growth inhibition [4] 100%

CN1CCCC(CN2CCN(Cc3cccc(-c4ccc(-c5nc6ccc(F)cc6[nH]5)cc4)c3)CC2)C1 (stereo not given)
inactive: inhibition [3] -1% | outcome [5] | outcome [6] | outcome [7] | outcome [8]
active: growth inhibition [1] 100% | inhibition [2] 78% | growth inhibition [4] 101%

CCOc1cc(C)ccc1C1CCN(CCN2CCC(CNC(=O)c3ccc(-c4ccc(C(F)(F)F)cc4)cc3)CC2)CC1
inactive: inhibition [3] -2% | outcome [5] | outcome [6] | outcome [7] | outcome [8]
active: growth inhibition [1] 89% | inhibition [2] 53% | growth inhibition [4] 98%

O=c1c(NCCCN(Cc2ccc(F)cc2)c2ccccn2)c(NCc2ccncc2)c1=O
active: growth inhibition [1] 95% | growth inhibition [4] 101%
inactive: inhibition [2] 30% | inhibition [3] 3% | outcome [5] | outcome [6] | outcome [7] | outcome [8]

O=C(NCc1cccc2ccccc12)[C@@H]1CCCN1C(=O)c1ccc(O)c(-c2ccc(Cl)c(Cl)c2)c1
active: growth inhibition [1] 71% | growth inhibition [4] 98%
inactive: inhibition [2] -4% | inhibition [3] 2% | outcome [5] | outcome [6] | outcome [7] | outcome [8]

Cc1sc(CNCCCNc2cc(=O)c3ccccc3[nH]2)c(C(F)(F)F)c1C
active: growth inhibition [1] 70% | growth inhibition [4] 99%
inactive: inhibition [2] -12% | inhibition [3] 1% | outcome [5] | outcome [6] | outcome [7] | outcome [8]

COc1ccc(NC(=O)Nc2ccc(-c3cccc(-c4nc5c(C)cccc5[nH]4)c3)cc2)cc1
active: growth inhibition [1] 75% | growth inhibition [4] 101%
inactive: inhibition [2] 33% | inhibition [3] 4% | outcome [5] | outcome [6] | outcome [7] | outcome [8]

CN1CCN(CC(=O)Nc2ccc(-c3cccc(-c4nc5ccc(F)cc5[nH]4)c3)cc2)CC1
active: growth inhibition [1] 100% | growth inhibition [4] 100%
inactive: inhibition [2] 18% | inhibition [3] 3% | outcome [5] | outcome [6] | outcome [7] | outcome [8]

COc1ccc(C(=O)C2CCN(CCCCNC(=O)c3ccc(NC(=O)c4ccc(Cl)cc4)cc3)CC2)c(OC)c1
inactive: growth inhibition [1] 13% | inhibition [2] 47% | inhibition [3] 4% | outcome [5] | outcome [6] | outcome [7] | outcome [8]
active: growth inhibition [4] 98%

Cc1cc(NC(=O)c2cccs2)ccc1OC1CCN(Cc2ccccc2)C1 (stereo not given)
active: growth inhibition [1] 87% | growth inhibition [4] 84%
inactive: inhibition [2] 7% | inhibition [3] -1% | outcome [5] | outcome [6] | outcome [7] | outcome [8]

O=C(Nc1ccc(Cl)cc1)Nc1nc2ccc([N+](=O)[O-])cc2[nH]1
inactive: growth inhibition [1] 6% | inhibition [2] -2% | inhibition [3] 3% | outcome [5] | outcome [6] | outcome [7] | outcome [8]
active: growth inhibition [4] 101%

CC(Oc1ccc(Cl)cc1)C(=O)NCCC1CCN(CCCCCNC(=O)/C=C/c2ccc(Cl)c(Cl)c2)CC1 (stereo not given)
active: growth inhibition [4] 89%
inactive: growth inhibition [1] 20% | inhibition [2] 48% | inhibition [3] -5% | outcome [5] | outcome [6] | outcome [7] | outcome [8]

CCOc1c(CCNCCCCNCCc2ccc3ccccc3c2OCC)ccc2ccccc12
active: growth inhibition [1] 87% | inhibition [2] 100% | growth inhibition [4] 94%
inactive: inhibition [3] -3% | outcome [5] | outcome [6] | outcome [7] | outcome [8]

c1ccc2[nH]c(-c3ccc(-c4ccc(CNCCc5ccncc5)cc4)s3)nc2c1
active: growth inhibition [1] 98% | growth inhibition [4] 101%
inactive: inhibition [2] 28% | inhibition [3] -6% | outcome [5] | outcome [6] | outcome [7] | outcome [8]

CC(C)COc1ccc(Cl)cc1Cc1ccc(-c2nc3ccc(F)cc3[nH]2)o1
active: growth inhibition [4] 97%
inactive: growth inhibition [1] 49% | inhibition [2] 35% | inhibition [3] 6% | outcome [5] | outcome [6] | outcome [7] | outcome [8]

CC(C)C[C@@H](/C=N/NC(N)=O)NC(=O)[C@H](CC(C)C)NC(=O)[C@H](CC(C)C)NC(=O)OCc1ccccc1
inactive: inhibition [2] 41% | inhibition [3] -1% | outcome [5] | outcome [6] | outcome [7] | outcome [8]
active: growth inhibition [1] 99% | growth inhibition [4] 100%

CCCN1CCN(CCCNC(=O)c2cc3c(Cl)nc4ccc(C)cc4c3s2)CC1
inactive: growth inhibition [1] 27% | inhibition [2] 18% | inhibition [3] 0% | outcome [5] | outcome [6] | outcome [7] | outcome [8]
active: growth inhibition [4] 97%

COc1ccc2c(NCCc3ccccc3)cc(-c3ccccc3)nc2c1
inactive: growth inhibition [1] 1% | inhibition [2] 13% | inhibition [3] 2% | outcome [5] | outcome [6] | outcome [7] | outcome [8]
active: growth inhibition [4] 98%

CCn1cc(C(=O)O)c(=O)c2cc(F)c(N3CCN(S(=O)(=O)c4ccc(N)cc4)CC3)cc21
active: growth inhibition [1] 79% | growth inhibition [4] 90%
inactive: inhibition [2] -2% | inhibition [3] 4% | outcome [5] | outcome [6] | outcome [7] | outcome [8]

O=C(Cc1ccsc1)NCC(c1ccccc1Cl)c1c[nH]c2ccccc12 (stereo not given)
active: growth inhibition [1] 71% | growth inhibition [4] 86%
inactive: inhibition [2] 0% | inhibition [3] -1% | outcome [5] | outcome [6] | outcome [7] | outcome [8]

N#Cc1ccc(-c2ccc(C(=O)NCCCCN3CCC(c4ccncc4)CC3)cc2)cc1
inactive: growth inhibition [1] 16% | inhibition [2] 34% | inhibition [3] -3% | outcome [5] | outcome [6] | outcome [7] | outcome [8]
active: growth inhibition [4] 94%

Cn1nc(-c2ccc(NC(=O)Nc3cc(C(F)(F)F)ccc3F)cc2)c2cnc(NCCc3cnc[nH]3)nc21
active: growth inhibition [1] 56% | growth inhibition [4] 99%
inactive: inhibition [2] 15% | inhibition [3] -3% | outcome [5] | outcome [6] | outcome [7] | outcome [8]

Cc1ccc(NC(=O)Cc2noc(CC3CCCN3C(=O)N[C@@H](C)c3ccccc3)n2)cc1 (stereo not given in full)
inactive: inhibition [2] 1% | inhibition [3] -1% | outcome [5] | outcome [6] | outcome [7] | outcome [8]
active: growth inhibition [1] 90% | growth inhibition [4] 95%

CN(C)c1cccc2c1nc(-c1ccco1)n2CCNCc1ccccc1
active: growth inhibition [1] 97% | growth inhibition [4] 98%
inactive: inhibition [2] -1% | inhibition [3] 2% | outcome [5] | outcome [6] | outcome [7] | outcome [8]

CCCCCNc1nc(Nc2ccccc2C)nc2ccccc12
inactive: growth inhibition [1] 30% | inhibition [2] 5% | inhibition [3] -7% | outcome [5] | outcome [6] | outcome [7] | outcome [8]
active: growth inhibition [4] 100%

CN(C)CC1CCCN1Cc1ccccc1-c1cnn(C)c(=O)c1Oc1ccc(F)cc1 (stereo not given)
inactive: growth inhibition [1] 19% | inhibition [2] 29% | inhibition [3] 2% | outcome [5] | outcome [6] | outcome [7] | outcome [8]
active: growth inhibition [4] 91%

COc1cc(NC(=O)CCCCCCCCN2CCN(C)CC2)c2ncccc2c1
active: growth inhibition [4] 82%
inactive: growth inhibition [1] 36% | inhibition [2] 8% | inhibition [3] -1% | outcome [5] | outcome [6] | outcome [7] | outcome [8]

O=C(Nc1ccc(Cl)cc1Cl)N[C@H]1CCN(CCCCCNC(=O)[C@@H]2C[C@H]2c2ccc(Cl)c(Cl)c2)C1
active: growth inhibition [4] 94%
inactive: growth inhibition [1] 0% | inhibition [2] 37% | inhibition [3] 2% | outcome [5] | outcome [6] | outcome [7] | outcome [8]

COc1ccc(NC(=O)/C=C/c2cc(F)cc(C(F)(F)F)c2)cc1OCCN(C(C)C)C(C)C
active: growth inhibition [4] 97%
inactive: growth inhibition [1] 21% | inhibition [2] 18% | inhibition [3] -3% | outcome [5] | outcome [6] | outcome [7] | outcome [8]

O=C(Nc1ccon1)c1cc(-c2cccnc2)nc2ccc(Cl)cc12
active: growth inhibition [1] 76% | growth inhibition [4] 98%
inactive: inhibition [2] -4% | inhibition [3] 6% | outcome [5] | outcome [6] | outcome [7] | outcome [8]

COc1cc(CCN=C(N)/C=C/c2ccc(Cl)cc2)ccc1Cl
active: inhibition [2] 68% | growth inhibition [4] 100%
inactive: growth inhibition [1] 16% | inhibition [3] 3% | outcome [5] | outcome [6] | outcome [7] | outcome [8]

O=C(NCc1cccc(F)c1)Nc1cccc(-c2cccc(-c3nc4ccccc4[nH]3)c2)c1
inactive: growth inhibition [1] 27% | inhibition [2] 28% | inhibition [3] -1% | outcome [5] | outcome [6] | outcome [7] | outcome [8]
active: growth inhibition [4] 96%

CN1CCC(Oc2cc(NC(=O)Nc3ccc(-c4ccncc4)c(Cl)c3)ccc2Cl)CC1
inactive: inhibition [2] 23% | inhibition [3] -5% | outcome [5] | outcome [6] | outcome [7] | outcome [8]
active: growth inhibition [1] 100% | growth inhibition [4] 99%
